# PAX8 reporter – PAX8 transcriptional activity inhibition; RMG-I TPO-luciferase reporter, SteadyGlo, 24 h; inhibition, % at 12.6 µM; 1.2% of 360,000 active; AID 652154;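 active = mean replicate inhibition at least 60% with every replicate also reaching 60%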;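 note: luciferase light reporting Pax8 driven TPO promoter activity; plate controls were median of neutral control wells for no effect and mitoxantrone controls for full effect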
# CSC inhib – blocks cancer stem cells | cancer stem cell-like cells viability, luminescence | inhibition, % at 7.5 µM | 1.1% of 300,000 active | AID 2717; in the data active = inhibition above about 75%; tested in HMLE shEcad cells
# Mdm2-MdmX inh – disrupts the human Mdm2-MdmX interaction; O15151+Q00987; SaOS-2 split-luciferase Mdm2/MdmX complementation, luminescence; 3% of 330,000 active; inhibition, % at 8 µM; AID 485346;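 active = inhibition of at least 50% at 8 µM in the primary screen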
# Target sequence (O15151 whole entry, looked up): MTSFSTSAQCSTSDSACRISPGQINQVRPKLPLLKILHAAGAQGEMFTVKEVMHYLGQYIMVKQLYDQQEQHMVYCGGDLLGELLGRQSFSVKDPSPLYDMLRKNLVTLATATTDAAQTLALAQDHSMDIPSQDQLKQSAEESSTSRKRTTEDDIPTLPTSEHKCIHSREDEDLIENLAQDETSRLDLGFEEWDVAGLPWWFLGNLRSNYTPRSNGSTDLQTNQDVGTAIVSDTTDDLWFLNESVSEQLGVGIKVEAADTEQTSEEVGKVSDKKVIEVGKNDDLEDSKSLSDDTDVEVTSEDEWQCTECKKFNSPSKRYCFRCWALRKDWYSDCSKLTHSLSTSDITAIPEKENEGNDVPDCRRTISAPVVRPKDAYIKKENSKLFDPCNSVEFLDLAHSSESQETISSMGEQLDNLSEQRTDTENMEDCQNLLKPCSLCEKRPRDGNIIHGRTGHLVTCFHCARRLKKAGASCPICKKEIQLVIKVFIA
# Target sequence (Q00987 whole entry, looked up): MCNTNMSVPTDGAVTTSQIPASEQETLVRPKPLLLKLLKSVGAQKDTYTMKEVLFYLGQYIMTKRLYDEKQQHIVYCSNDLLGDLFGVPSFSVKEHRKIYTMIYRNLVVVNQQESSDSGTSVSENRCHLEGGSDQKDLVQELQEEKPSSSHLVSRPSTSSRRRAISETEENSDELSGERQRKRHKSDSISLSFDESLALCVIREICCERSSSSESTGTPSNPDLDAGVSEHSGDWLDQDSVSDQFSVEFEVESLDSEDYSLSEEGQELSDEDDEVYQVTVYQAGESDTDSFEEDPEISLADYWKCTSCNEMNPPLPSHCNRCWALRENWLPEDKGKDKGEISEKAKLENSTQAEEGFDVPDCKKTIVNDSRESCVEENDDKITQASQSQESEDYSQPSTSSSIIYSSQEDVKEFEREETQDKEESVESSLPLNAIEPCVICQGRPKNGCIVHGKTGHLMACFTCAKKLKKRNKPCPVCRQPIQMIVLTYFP
# Shn3 inh set2 – inhibitors of Schnurri-3 3'UTR reporter in osteoblasts; Clone20 osteoblast Shn3 3'UTR firefly luciferase, 24 h; inhibition, % at 12.5 µM; 0.52% of 360,000 active; AID 588674;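 active = mean inhibition of at least 75% with every replicate also reaching 75%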;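 note: 0% = median of neutral control wells and 100% = pilot-screen positive control compound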
# Beta apoptosis – beta cell apoptosis inhibition; protection from apoptosis, % (test concentration not listed); 0.8% of 300,000 active; INS-1E cytokine-induced death, ATP luminescence, 48 h; percent of positive-control rescue, neutral wells zero;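 active = Every replicate reaches about 75%, or at least half do and their mean reaches it too, limit read from the data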;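 note: 0% = cytokine-treated negative control wells and 100% = positive control rescue; higher means more ATP so stronger rescue from cytokine killing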
# Gli-Sufu antag – Gli-Sufu pathway antagonism | 0.74% of 340,000 active | Sufu-KO-LIGHT fibroblasts, Gli luciferase reporter luminescence | inhibition, % at 5 µM | AID 588413;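 active = inhibition above about 55%, limit read from the data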;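 note: 0% = DMSO-treated cells and 100% = wells with medium but no cells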
# Mdm2-MdmX conf – human Mdm2/MdmX binding inhibition, confirmed | 55% of 10,000 active | inhibition, % at 8 µM | shares compounds with Mdm2-MdmX inh | AID 489028 | luminescent assay; in the data active = inhibition above about 40%
# Full FLuc ctr – full-length luciferase inhibition in Mdm2/MdmX counter-screen. shares compounds with Mdm2-MdmX inh. SaOS-2 full-length luciferase counterscreen, luminescence. inhibition, % at 8 µM. 77% of 6,200 active. AID 504607;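 active = mean inhibition at 8 µM reaching about 37%, which flags the compound as non-specific, limit read from the data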;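 note: p53-null SaOS-2 cells with luciferase driven by a doxycycline-inducible promoter; compound on cells about two nights before reading with doxycycline added after day one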
# An asterisk follows results filed as active; · = no result given. Hits are enriched below; roughly 4% of the tested compounds scored in any of these assays.
SMILES,PAX8 reporter,CSC inhib,Mdm2-MdmX inh,Shn3 inh set2,Beta apoptosis,Gli-Sufu antag,Mdm2-MdmX conf,Full FLuc ctr
COc1ccc(CCNC(=O)c2c(N)n(CCN3CCOCC3)c3nc4ccccc4nc23)cc1OC,·,21,54*,8,3,5,28,·
CCN1C(=O)NC(=O)/C(=C/c2cc(C)n(-c3sc(C)c(C)c3C#N)c2C)C1=O,7,3,16,-6,0,0,·,·
C=C1C(=O)O[C@@H]2C[C@@H](C)[C@@H]3C=CC(=O)[C@@]3(C)[C@@H](O)[C@H]12,112*,52,95*,99*,112*,97*,99*,51*
O=[N+]([O-])c1ccccc1-c1cc(-c2ccccc2)cc(-c2ccccc2)[n+]1Cc1ccccc1Cl,86*,36,88*,·,134*,38,69*,22
C/C=C/c1ccc(C2[C@@H]3CN(C(C)=O)C[C@H]2N3)cc1 (stereo partly specified),-36,·,·,·,·,·,·,·
CC1=CC2/C=C(\C)CCC(O)C(O)/C=C/C(=O)C23C(=O)NC(CC(C)C)C3C1C (stereo unspecified),·,1,100*,99*,106*,-1,100*,51*
CCCCCCn1c(N)c(C(=O)NCCN2CCOCC2)c2nc3ccccc3nc21,·,111*,58*,3,-3,-9,32,·
CCCCCn1c(N)c(C(=O)NCCN2CCOCC2)c2nc3ccccc3nc21,·,49,40,10,5,14,·,·
CCCCCSc1cc(OC)c(CCNC)cc1OC,·,30,53*,-16,45,-5,5,·
Oc1cc(Cl)ccc1Oc1ccc(Cl)cc1Cl,·,13,66*,9,3,-16,17,·
O=C(O)[C@@H]1[C@@H](CO)[C@@H]2Cn3c(ccc(C4=CCCCC4)c3=O)[C@H]1N2C(=O)Cc1ccccn1,5,·,·,·,·,·,·,·
C[C@@H]1C[C@H]2OC(=O)C3(CO3)[C@H]2[C@H](O)[C@]2(C)C(=O)C3OC3[C@@H]12 (stereo partly specified),·,58,51*,·,-8,·,36,21
O=C(Cc1ccccc1)N1CC2(C1)[C@H](c1ccccc1)[C@@H](CO)N2Cc1cccc(Cl)c1,30,·,·,·,·,·,·,·
O=C(Cc1ccccc1)N1CCCCN2[C@H](C1)[C@H](c1ccc(C#Cc3ccccc3)cc1)[C@@H]2CO,26,·,·,·,·,·,·,·
S=C=Nc1cccc(C2(N3CCCCC3)CCCCC2)c1,-14,5,69*,-4,-1,8,23,·
COc1ccc2c(c1)C13CCCC[C@@H]1C(C2)N(C)CC3 (stereo partly specified),-7,1,51*,25,12,24,25,·
COc1cccc(-c2ccc3n(c2=O)C[C@H]2[C@H](CO)[C@@H](C(=O)O)[C@@H]3N2Cc2ccccc2F)c1,-7,·,·,·,·,·,·,·
CCCCn1nnnc1C(CCSC)N1CCC(n2c(=O)[nH]c3ccccc32)CC1 (stereo unspecified),17,·,·,16,·,·,·,·
COc1ccc2c(c1)[nH]c1c(C)nccc12,-24,12,90*,27,-13,-28,90*,23
N=c1c2c(n(Cc3ccc(Cl)cc3Cl)c3c1CCC3)CCCC2,·,16,82*,86*,121*,9,37,59*
C[C@@H]1O[C@@H](O[C@@H]2C=C3CCC4C(CC[C@]5(C)[C@@H](c6ccc(=O)oc6)CC[C@]45O)[C@@]3(C)CC2)[C@H](O)[C@H](O)[C@H]1O (stereo partly specified),110*,101*,83*,-2,12,1,81*,49*
